# Screening data deposited in PubChem by National Center for Advancing Translational Sciences (NCATS).
# Pf Dd2 inh = Plasmodium falciparum Dd2 growth inhibition. P. falciparum Dd2 growth, SYBR Green, 72 h. AID 1347417. 4.3% of 120,000 active. Potency, µM (doses to about 28.9 µM), inactives show top-dose activity, negative = inhibition, usual class: inhibitors; active = well fitted inhibition curve with a large enough effect;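 note: plate controls were DMSO vehicle for no effect and reference drug for full effect; nearly all actives have a fitted effect of over 65% in size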
#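 Readout: SYBR Green fluorescence, 485 nm excitation, 535 nm emission, after ~16 h lysis at 37C. Before that, Dd2-infected red cells (2.5% hematocrit) grew 72 h with compound, 29 uM top final concentration.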
# Numbers without * were called inactive; i = inactive; [ ] = dose if it differs, or a comment. The full list was thinned out, with hits kept by preference. Potency is the fitted concentration of half-maximal effect.
SMILES,Pf Dd2 inh
Cc1ccc(NC(=O)c2c(NC(=O)c3ccccc3)sc3c2CCC3)cc1,i
COc1ccccc1C(=O)Nc1cccc(-c2nnc3n2CCCC3)c1,4.47µM*
COc1ccc(-n2nc(C3CCN(Cc4cccn4C)CC3)[nH]c2=O)cc1,12.6µM*
CN(C)C(=O)N1CCCC(c2nnc3n2CCNC3)C1 (stereo not drawn),-2.3%
O=C(Nc1c(C(=O)N2CCN(c3ccccc3)CC2)oc2ccccc12)c1ccccc1F,16.8%
Cc1ccccc1NC(=O)c1c(NC(=O)C(F)(F)F)sc2c1CCCCC2,10µM*
COc1ccccc1CCNC(=O)C1CCN(c2nnc(C)c3c(C)n(-c4ccc(C)cc4)nc23)CC1,6.31µM*
COc1ccccc1-c1cc([C@H]2CN3CC[C@H]2C[C@@H]3CNC(=O)C2CCCCC2)n(C)n1,i
Cc1cccc2sc(N(Cc3cccnc3)C(=O)CCc3ccccc3)nc12,3.98µM*
CC1(C(=O)Nc2ccccc2)CN(Cc2ccccc2)Cc2ccc(N3CCOCC3)nc21 (stereo not drawn),i
O=C(NC[C@H]1OC[C@@H](NC2CCCCC2)[C@@H]1O)c1ccncc1,2.7%[44.1 µM]
CNC1CCc2nnc(C)n2CC1 (stereo not drawn),15.9%
Cc1ccc(CNC(=O)c2c(Nc3ccccc3C)sc(C(=O)c3ccc(F)cc3)c2N)cc1,-17.2%
CN(CC1CCOCC1)C(=O)c1c(F)cccc1Cl,24.4%
C=CCC1(C(=O)O)CCCN(C(=O)c2cn(CCN)nn2)C1 (stereo not drawn),3.7%
CN(Cc1ccc(-c2ccccc2)cc1)C(=O)c1cccc(Cl)c1,-12.9%[44.1 µM]
COCC(=O)N1CCn2c(nnc2-c2ccccc2)C1,4.1%[44.1 µM]
Cc1cc(Cn2cc3c4c(cccc42)[C@H](CC(C)C)N[C@H](C(=O)NCc2ccccn2)C3)no1,12.6µM*
COc1ccc(-c2onc(C)c2C(=O)NCCOc2ccccc2)cc1,-7.1%
COc1cccc(CCC(=O)Nc2ccc3ncnc(N4CCCC4)c3c2)c1,-10.7%
O=C1Nc2ccccc2OCC12CCN([S+](=O)([O-])c1cccc(C(F)(F)F)c1)CC2,12.0%
Cc1ccc(-c2nnc(C3CN(C(=O)c4cccc(C)c4)CC34CCOCC4)o2)cc1 (stereo not drawn),i
Cc1cc(C)cc(C(=O)NCc2nnc3ccc(-c4ccccc4)nn23)c1,i
CCN(CC)c1ccc(C(=O)N2CCC(c3c[nH]c4ccccc34)(c3c[nH]c4ccccc34)CC2)cc1,3.98µM*
COc1ccc(C2C(C(=O)Nc3ccc(Cl)cc3)=C(C)Nc3nc(SCc4cccc(C)c4)nn32)cc1OC (stereo not drawn),8.1%
SMILES,Pf Dd2 inh
COc1cccc(C2C(C(=O)Nc3ccc(Cl)cc3)=C(C)Nc3nc4ccccc4n32)c1OC (stereo not drawn),-22.0%
CCc1ccccc1S(=O)(=O)Nc1cccn2nc(C(C)C)nc12,8.91µM*
Cc1ccc(C(=O)N2CCCC3(CC(Cc4ccccc4)=NO3)C2)cc1 (stereo not drawn),-9.4%
Cc1ccc2nc(N(Cc3cccnc3)C(=O)CCS(=O)(=O)c3ccccc3)sc2c1,i
Cc1cccc(-c2ccccc2CN)c1,10µM*
COc1ccc(CCCn2ccnc2-c2cn(C3CCNCC3)nn2)cc1,-6.5%
Cc1noc(C)c1[S+](=O)([O-])N1CCn2c(nnc2-c2ccncc2)C1,72.1%
COc1ccc(CCC(=O)NCCc2csc(-c3cccc(C)c3)n2)cc1,-18.7%
NCc1cccc(-c2ccccn2)c1,-28.3%[44.1 µM]
CS(=O)(=O)N1CCOc2ccc(CCC(=O)N3CCC(C(N)=O)CC3)cc2C1,21.2%
O=C(NC[C@H]1O[C@H](Cc2cc(-c3ccc(F)cc3)on2)CC[C@@H]1O)c1ccc(F)cc1,-2.6%[44.1 µM]
CC(C)c1nc2c(NC(=O)Nc3cccc(Cl)c3)cccn2n1,-17.9%
Cc1ccc(/C=C(\C#N)c2nc3ccccc3c(=O)[nH]2)cc1,13.1%
COCC1CN(S(=O)(=O)c2cccs2)CC12CCNCC2 (stereo not drawn),29.6%
C=CCCC(CN1CCSCC1)Oc1ncc(CC)cn1 (stereo not drawn),-14.1%
Cc1ccccc1CNC(=O)c1ccc2c(c1)N(Cc1ccccc1)CCS2,4.5%
Cc1cccc(C(=O)Nc2sc3c(c2C(=O)Nc2ccccc2)CCC3)c1,32.9%
CN(C)[C@@H]1CN(Cc2cccc(C#N)c2)C[C@H]1CO,-22.5%
CNC(=O)N1CCC(C2CCN(C(=O)c3ccc(OC)nc3)C2)CC1 (stereo not drawn),-19.4%
CC(C)N1CC2(C1)C(=O)N(C)C(=O)[C@@H]1C[C@@H](O)CN12,i
COc1ccccc1-c1nc(C2CC(=O)N(c3ccc(F)c(Cl)c3)C2)no1 (stereo not drawn),120.4%
Cc1cccc(OCC(=O)Nc2c(C(=O)Nc3ccc(F)cc3)oc3ccccc23)c1,28.9%
FC(F)(F)CN1C2CCC1CN(c1ccccn1)C2,9.0%[44.1 µM]
Cc1nc(-c2ccccc2)cc([C@H]2CN3CC[C@H]2C[C@@H]3CNC(=O)c2ccco2)n1,i
Cn1nc(C(=O)N2CCN(c3ccc(Cl)cc3)CC2)c2c1-c1ccccc1SC2,9.4%
SMILES,Pf Dd2 inh
CCn1cc(CN2CCCCC2c2nc(CCOCC3CCOCC3)no2)cn1 (stereo not drawn),-8.0%
Fc1ccc(-c2cnc([C@@H]3COCCN3Cc3cccnc3)[nH]2)cc1,i
CCOC(=O)c1ccc(NC(=O)CN2C(=O)NC3(CCS(=O)(=O)CC3)C2=O)cc1,i
O=C(Nc1c(C(=O)N2CCN(c3ccccc3F)CC2)oc2ccccc12)c1ccccc1F,-22.5%
c1cncc(C2=NOC3(CCN(C4CCCCC4)CC3)C2)c1,21.3%[44.1 µM]
NC(=O)CNC(=O)C1=C[C@@H](NC(=O)c2ccc(F)c(Cl)c2)[C@@H](O)[C@H](O)C1,58.4%[44.1 µM]
CCC(CC)c1cc([C@H]2CN3CC[C@H]2C[C@@H]3CO)nc(-c2ccncc2)n1,7.08µM*
CC(=O)Nc1ccc(CN2CCOC[C@H]2c2ncc(-c3ccc(F)cc3F)[nH]2)cc1,i
CCn1nc(-c2ccccc2CN2CCOCC2)nc1N(C)C,-6.9%
NCc1cccc(-c2cc(F)cc(F)c2)c1,10µM*
NCc1ccc(-c2cccc(Cl)c2)cc1,10µM*
Cc1nc(-c2ccccc2)cc([C@H]2CN3CC[C@H]2C[C@@H]3CNC(=O)C(C)(C)C)n1,-0.7%[44.1 µM]
CSc1cccc(NC(=O)NC[C@H]2C[C@@H]3CCN2C[C@@H]3CN2CCSCC2)c1,10µM*
Cc1cccc(NC(=O)c2c(NC(=O)C(F)(F)F)sc3c2CCCCC3)c1,4.47µM*
Cc1ccc(-c2noc(-c3nc(Cc4ccc(F)cc4)no3)n2)cc1,15.9%
CCc1nc2c(NS(=O)(=O)c3cccnc3)cccn2n1,-7.8%
O=Cc1ccc(-c2cccc(Cl)c2)cc1,10.0%[44.1 µM]
COc1ccc(NC(=O)c2nn(C)c3c2CSc2ccc(C)cc2-3)cc1OC,i
